Experimental data from the supplement of paper PMC8975748.
Structures can show the parent of a compound that is named as a salt. ± gives the standard deviation of the averaged measurements.

How the values were obtained:
[1] = system: Saccharomyces cerevisiae BY4741 SeMeCo community; test: mean cell size (pixel area) (pixels); higher = larger cells; details: 10 µM; 24 h; SM minimal medium
How it was run: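 Mean cell pixel area per well was measured in a four-plasmid fluorescent community of Saccharomyces cerevisiae BY4741, where every plasmid complements one auxotrophy and carries a fluorescent marker. Cells from an overnight preculture at OD600 = 1.0 were diluted to OD600 = 0.3 and dispensed at 70 µl into 384-well plates acoustically predosed with drug to a final 10 µM in SM medium. Incubation lasted 24 h, followed by paraformaldehyde fixation, automated confocal imaging and analysis in Harmony. Reported figures are averaged over 3 replicates. Same SeMeCo high-content imaging drug screen: Selleck FDA-approved drugs at 10 µM, 24 h in SM medium, 384-well plates, 3 replicates.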

[2] = system: Saccharomyces cerevisiae BY4741 SeMeCo community; test: z-score of prototroph abundance vs DMSO median; higher = larger share of this subpopulation than in DMSO controls; details: 10 µM; 24 h; SM minimal medium; subpopulation (auxotrophy): Prototroph
How it was run: (§1)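 Automated confocal microscopy of paraformaldehyde-fixed cells was used to follow a Saccharomyces cerevisiae BY4741 community carrying four plasmids, each restoring one auxotrophy and encoding a distinct fluorescent protein. The community was pre-grown overnight to OD600 1.0, diluted to 0.3, and added at 70 µl to 384-well plates acoustically predosed with library drugs (10 µM final) for 24 h of growth in minimal SM medium. Single-auxotroph fluorescent strains set thresholds and autofluorescence correction, and each subpopulation's abundance was scored as a z-score against the vehicle-well median.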

[3] = system: Saccharomyces cerevisiae BY4741 SeMeCo community; test: z-score of subpopulation abundance vs DMSO median, subpopulation auxotrophic for L; higher = larger share of this subpopulation than in DMSO controls; details: 10 µM; 24 h; SM minimal medium; subpopulation (auxotrophy): L
How it was run: as §1

[4] = system: Saccharomyces cerevisiae BY4741 SeMeCo community; test: z-score of subpopulation abundance vs DMSO median, subpopulation auxotrophic for U; higher = larger share of this subpopulation than in DMSO controls; details: 10 µM; 24 h; SM minimal medium; subpopulation (auxotrophy): U
How it was run: as §1

[5] = system: Saccharomyces cerevisiae BY4741 SeMeCo community; test: z-score of subpopulation abundance vs DMSO median, subpopulation auxotrophic for H; higher = larger share of this subpopulation than in DMSO controls; details: 10 µM; 24 h; SM minimal medium; subpopulation (auxotrophy): H
How it was run: as §1

[6] = system: Saccharomyces cerevisiae BY4741 SeMeCo community; test: z-score of subpopulation abundance vs DMSO median, subpopulation auxotrophic for LU; higher = larger share of this subpopulation than in DMSO controls; details: 10 µM; 24 h; SM minimal medium; subpopulation (auxotrophy): LU
How it was run: as §1

[7] = system: Saccharomyces cerevisiae BY4741 SeMeCo community; test: z-score of subpopulation abundance vs DMSO median, subpopulation auxotrophic for LM; higher = larger share of this subpopulation than in DMSO controls; details: 10 µM; 24 h; SM minimal medium; subpopulation (auxotrophy): LM
How it was run: as §1

[8] = system: Saccharomyces cerevisiae BY4741 SeMeCo community; test: z-score of subpopulation abundance vs DMSO median, subpopulation auxotrophic for HM; higher = larger share of this subpopulation than in DMSO controls; details: 10 µM; 24 h; SM minimal medium; subpopulation (auxotrophy): HM
How it was run: as §1

[9] = system: Saccharomyces cerevisiae BY4741 SeMeCo community; test: z-score of subpopulation abundance vs DMSO median, subpopulation auxotrophic for HU; higher = larger share of this subpopulation than in DMSO controls; details: 10 µM; 24 h; SM minimal medium; subpopulation (auxotrophy): HU
How it was run: as §1

[10] = system: Saccharomyces cerevisiae BY4741 SeMeCo community; test: z-score of subpopulation abundance vs DMSO median, subpopulation auxotrophic for UM; higher = larger share of this subpopulation than in DMSO controls; details: 10 µM; 24 h; SM minimal medium; subpopulation (auxotrophy): UM
How it was run: as §1

[11] = system: Saccharomyces cerevisiae BY4741 SeMeCo community; test: z-score of subpopulation abundance vs DMSO median, subpopulation auxotrophic for HL; higher = larger share of this subpopulation than in DMSO controls; details: 10 µM; 24 h; SM minimal medium; subpopulation (auxotrophy): HL
How it was run: as §1

[12] = system: Saccharomyces cerevisiae BY4741 SeMeCo community; test: z-score of subpopulation abundance vs DMSO median, subpopulation auxotrophic for HLU; higher = larger share of this subpopulation than in DMSO controls; details: 10 µM; 24 h; SM minimal medium; subpopulation (auxotrophy): HLU
How it was run: as §1

[13] = system: Saccharomyces cerevisiae BY4741 SeMeCo community; test: z-score of subpopulation abundance vs DMSO median, subpopulation auxotrophic for HLM; higher = larger share of this subpopulation than in DMSO controls; details: 10 µM; 24 h; SM minimal medium; subpopulation (auxotrophy): HLM
How it was run: as §1

[14] = system: Saccharomyces cerevisiae BY4741 SeMeCo community; test: z-score of subpopulation abundance vs DMSO median, subpopulation auxotrophic for HUM; higher = larger share of this subpopulation than in DMSO controls; details: 10 µM; 24 h; SM minimal medium; subpopulation (auxotrophy): HUM
How it was run: as §1

[15] = system: Saccharomyces cerevisiae BY4741 SeMeCo community; test: z-score of subpopulation abundance vs DMSO median, subpopulation auxotrophic for LUM; higher = larger share of this subpopulation than in DMSO controls; details: 10 µM; 24 h; SM minimal medium; subpopulation (auxotrophy): LUM
How it was run: as §1

[16] = system: Saccharomyces cerevisiae BY4741 SeMeCo community; test: z-score of subpopulation abundance vs DMSO median, subpopulation auxotrophic for HLUM; higher = larger share of this subpopulation than in DMSO controls; details: 10 µM; 24 h; SM minimal medium; subpopulation (auxotrophy): HLUM
How it was run: as §1

[17] = system: Saccharomyces cerevisiae BY4741 SeMeCo community; test: z-score of subpopulation abundance vs DMSO median, subpopulation auxotrophic for M; higher = larger share of this subpopulation than in DMSO controls; details: 10 µM; 24 h; SM minimal medium; subpopulation (auxotrophy): M
How it was run: as §1

SMILES	mean cell size [1]	z-score of prototroph abundance [2]	z-score of subpopulation abundance [3]	z-score of subpopulation abundance [4]	z-score of subpopulation abundance [5]	z-score of subpopulation abundance [6]	z-score of subpopulation abundance [7]	z-score of subpopulation abundance [8]	z-score of subpopulation abundance [9]	z-score of subpopulation abundance [10]	z-score of subpopulation abundance [11]	z-score of subpopulation abundance [12]	z-score of subpopulation abundance [13]	z-score of subpopulation abundance [14]	z-score of subpopulation abundance [15]	z-score of subpopulation abundance [16]	z-score of subpopulation abundance [17]
NC(=O)N1c2ccccc2C=Cc2ccccc21 [Carbamazepine]	12.5 ± 0.21	0.13	0.25	0.01	-0.43	-0.08	0.14	-0.61	-0.56	-0.23	-0.72	0.32	0.02	-0.5	0.24	-0.25	
Cc1cc(-c2ccc(/N=N/c3ccc4c(S(=O)(=O)O)cc(S(=O)(=O)O)c(N)c4c3O)c(C)c2)ccc1/N=N/c1ccc2c(S(=O)(=O)O)cc(S(=O)(=O)O)c(N)c2c1O [Evans Blue]	13.5 ± 0.98	-9.18	-1.65	1.78		4.41	-5.69	-7.3	10.3	-9.56	8.09	429	-2.86	-6.59	-5.24	-2.52	
CCOC(=O)c1c(CSc2ccccc2)n(C)c2cc(Br)c(O)c(CN(C)C)c12 [Arbidol HCl]	12.6 ± 0.16	-0.66	-0.99	1.69	0.13	-0.24	-0.98	0.29	0.91	0.68	-0.66	0.12	0.87	0.09	-0.37	0.15	
O=C1CCc2ccc(OCCCCN3CCN(c4cccc(Cl)c4Cl)CC3)cc2N1 [Aripiprazole]	12.3 ± 0.16	-0.84	1.13	0.55	0.82		1.05	0.47	1.26	0.58	1.38	1.16			1.32	0.56	0.38
CCCc1nc(C)c2c(=O)nc(-c3cc(S(=O)(=O)N4CCN(CC)CC4)ccc3OCC)[nH]n12 [Vardenafil HCl Trihydrate]	12.53 ± 0.092	-0.75		1.19	0.41			0.87	1.92	0.56	-0.13	0.57		0.81	-0.24	0.24	0.64
Cc1nccn1CC1CCc2c(c3ccccc3n2C)C1=O (configuration not stated) [Ondansetron Hydrochloride Dihydrate]		0.12	-0.38	1.06	-0.54		-0.17	-0.61	0.2	0.75	-0.09	-0.6		0.55			0.38
CN1CCC(=C2c3ccccc3CCc3sccc32)CC1 [Pizotifen Malate]	12.5 ± 0.16	0.02	0.36	-0.76	-0.02	0.03	-0.03	-0.03	-0.33	-0.43	0.05	0.5	0.21	-0.14	-0.55	0.16	
O=C1CN2Cc3c(ccc(Cl)c3Cl)N=C2N1 [Anagrelide HCl]	12.3 ± 0.29	0.08	-0.32	-0.23	-0.25	-0.64	-0.53	-0.37	0.3		0.5	0.58	1.02	0.14	-0.58	0.12	
CC(c1cc2ccccc2s1)N(O)C(N)=O (configuration not stated) [Zileuton]	12.6 ± 0.19	0.05		0.31	-0.65		0.16	-0.32	-0.39	0.34	-0.17	0.44	0.43	-0.33	0.12	0	0.27
Cc1nc(=O)c2cc(CN(C)c3ccc(C(=O)N[C@@H](CCC(=O)O)C(=O)O)s3)ccc2[nH]1 [Raltitrexed]		1.91	-0.42		-0.94		-0.75	-0.66	-2.1	-2.8	-0.37	-0.94		-1.9	-2.16	-1.38	0.3
CC1(C)S[C@@H]2[C@H](NC(=O)[C@H](N)c3ccc(O)cc3)C(=O)N2[C@H]1C(=O)O [Amoxicillin trihydrate]	12.19 ± 0.082	-0.1	0.15	0.03	-0.05		0.15	-0.15	0.31	0.19	-0.69	0.3		-0.08	0.38		0.05
N#Cc1ccc(Oc2ccc3c(c2)COB3O)cc1 [Crisaborole (AN2728)]	12.3 ± 0.19	-3.53	2.57	0.49			2.61			-0.21	5.69	6.18		1.2	3.54	5.38	-1.21
Cc1ccc(-c2cc(C(F)(F)F)nn2-c2ccc(S(N)(=O)=O)cc2)cc1 [Celecoxib]	12.5 ± 0.15	0.84		-0.79			-0.61	-0.54	-0.62	-0.75	-0.61	-0.86	-0.37		-0.48		-0.11
O=C(O[C@H]1CN2CCC1CC2)N1CCc2ccccc2[C@@H]1c1ccccc1 [Solifenacin succinate]		-0.49		0.4	-0.91		0.27	0	0.28	1.06	0.67	0.46	0.25	0.3	0.68		0.77
CCOc1cc(N)c(Cl)cc1C(=O)NCC1CN(Cc2ccc(F)cc2)CCO1 (configuration not stated) [Mosapride Citrate]	12.5 ± 0.12	-0.84	0.92	0.31	-0.34				0.11	0.37	0.35	0.02		0.97	0.54	1.04	0.17
O=C(CCCN1CC=C(n2c(=O)[nH]c3ccccc32)CC1)c1ccc(F)cc1 [Droperidol]		-0.55		0.1			0.69	0.2	-0.11	0.62	0.21	-0.09	0.63	-0.23	0.57	0.59	0.67
